VHR inh color: VHR1 phosphatase inhibitors, primary screen, biochemical, colorimetric, HTS; Dual specificity protein phosphatase 3 (Homo sapiens), P51452; recombinant VHR phosphatase, colorimetric substrate read-out; inhibition, % at 20 µM; hit rate 0.7% among 50,000; in the data active = inhibition above about 60%
Target sequence (P51452 whole entry, looked up): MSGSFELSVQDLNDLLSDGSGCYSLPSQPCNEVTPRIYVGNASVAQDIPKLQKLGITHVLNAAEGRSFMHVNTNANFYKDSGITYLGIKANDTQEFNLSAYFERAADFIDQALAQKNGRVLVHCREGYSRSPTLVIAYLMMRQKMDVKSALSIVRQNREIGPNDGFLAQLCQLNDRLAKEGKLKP
Large screens that a line does not name were inactive. Shown is part of a subset that was picked to be rich in hits.

N/C(=N/OC(=O)c1ccc(Br)cc1)c1nonc1N	none
O=C1c2cccc3c4ccccc4n(c23)C(=O)C1(O)O	VHR inh color 90
COc1ccccc1Nc1nc(N2CCOCC2)ncc1F	none
O=C1C2C(c3ccc([N+](=O)[O-])cc3)OC3(C(=O)c4ccccc4C3=O)C2C(=O)N1c1ccc(Cl)cc1 (stereo not given)	none
COC(=O)C1C2C(=O)N(c3ccccc3)C(=O)C12c1ccc(Cl)cc1 (stereo not given)	none
C=CCNS(=O)(=O)c1ccc(C)c([N+](=O)[O-])c1	none
Cc1ccc(-n2nc3cc(C)c(NC(=O)c4cc(Cl)ccc4Cl)cc3n2)cc1	none
C=CCN1C(=O)/C(=C\c2ccc(-c3ccc([N+](=O)[O-])cc3)o2)C(=O)NC1=S	VHR inh color 62
Cc1ccc(C(=O)Nc2sc3c(c2C(=O)N2CCC(C(N)=O)CC2)CCCC3)cc1	none
O=C(Nc1ccc(Br)cc1)C1C2C3CCC(C3)C12 (stereo not given)	none
Cc1c(C(=O)NCCO)c(-c2ccccc2)nn1-c1ccccc1	none
O=C(Nc1ccccc1C(F)(F)F)c1ccc(Cl)cc1Cl	none
O=C(Nc1ccc(NC(=O)c2ccc(-c3ccc(Cl)cc3Cl)o2)cc1)c1ccccc1	none
Cc1nccn1S(=O)(=O)c1ccc(Cl)cc1Br	none
O=C(CCN1C(=O)c2ccccc2C1=O)NCc1ccncc1	none
COc1ccc(CC(=O)O/N=C(\N)c2ccc(Cl)cc2)cc1OC	none
CCC(C)c1ccc(OCCOc2c(Cl)cc(/C=N/n3cnnc3)cc2OC)cc1 (stereo not given)	none
COc1ccc(C2C3C(=O)N(c4ccccc4)C(=O)C3N3CCCN23)cc1 (stereo not given)	VHR inh color 89
Cc1ccc(NC(=O)C2C3C4CCC(C4)C23)cc1 (stereo not given)	none
CCC(=O)N1c2ccccc2NC2=C(C(=O)CC(c3ccccc3)C2)C1c1cccc(Br)c1 (stereo not given)	none
NC(=O)c1c(-c2ccc(Cl)cc2)csc1N	VHR inh color 66.6
CCOC(=O)C1=C(O)/C(=C/c2ccc(-c3ccccc3)cc2)SC1=Nc1ccc(OC)cc1	VHR inh color 114.6
COc1ccc(C2CC(=O)C3=C(C2)Nc2ccccc2NC3c2ccncc2)cc1OC (stereo not given)	none
CC(C)CN1C(=O)c2ccc(C(=O)NC3CCCCC3)cc2C1=O	none
N#CCCN1CN(c2ccc(Cl)cc2)CN/C1=N\[N+](=O)[O-]	none
O=C(CSc1nnc(-c2ccco2)n1-c1ccccc1)c1ccc2c(c1)Cc1ccccc1-2	none
O=C1NC(=S)S/C1=C\c1ccc(N2CCCCC2)c([N+](=O)[O-])c1	none
COc1cc(/C=N/n2cnnc2)ccc1Oc1ccc(C(F)(F)F)cc1[N+](=O)[O-]	none
COc1ccc(-c2csc(N)c2C(=O)OC(C)C)cc1OC	none
COc1ccccc1NC(=O)c1c(NC(=O)C(C)(C)C)sc2c1CCCC2	none
COc1ccc(/C=C(\NC(=O)c2ccc(OC)cc2)C(=O)NCc2ccco2)cc1	none
O=C(COc1ccc(Cl)cc1Br)Nc1ccc2c(c1)OCCO2	none
COc1ccc(C2CC(=O)C3=C(C2)Nc2ccccc2NC3c2ccc(SC)cc2)cc1OC (stereo not given)	none
COc1cc(CNc2ccc(Br)cc2C)cc(OC)c1OC	none
O=C1NC(=S)N(c2ccccc2)C(=O)/C1=C/c1ccco1	VHR inh color 66.9
CCOC(=O)c1c(-c2ccc(C(C)C)cc2)csc1N	none
O=C(CSc1ccc2ccccc2n1)N/N=C/c1ccc(Br)cc1	none
O=C1C=CC(=O)c2c1c(-c1ccccc1)nn2-c1ccccc1	VHR inh color 86

Bioassay records (PubChem)
